Results published in PubChem BioAssay (NCI).
Values joined by “and” are separate entries in the source; they are usually repeats but may differ in a detail not shown here. Equal values may be shown once. About 83,000 compounds went through this panel and 20% of them were active in at least one assay; those are over-represented in the sample as a whole.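 For each line, cells grew in 96-well plates with the test compound present at a single concentration for 48 hours.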 Values without a mark were called inactive. Active and inactive are the calls of the source. Starred links: 1 amine or outer side, 2 acyl side, 3 side chain; linkers in the order of their positions; H or OH if unused. Positions of bridges follow the written chain, without caps; N, C: chain ends. Non-standard residues stand in square brackets, D forms with d. Residues, ends and D or L forms follow the SMILES beside them. Chains are numbered I, II in the order given. Actinocin(9to1) = Cc1c2oc3c(C)ccc(C(=O)[*:1])c3nc-2c(C(=O)[*:2])c(N)c1=O; aThr = C[C@H](O)[C@H](N)C(=O)O; NMeV = CN[C@H](C(=O)O)C(C)C; Sar = CNCC(=O)O

system: RPMI-8226 leukemia; assay: NCI-60 one-dose screen, 48 h (100 = growth as untreated, 0 = no growth, -100 = all killed); settings: 0.0025 µM
Description: Growth inhibition of the RPMI-8226 human tumor cell line is measured as a screen for anti-cancer activity. Cells are grown in 96 well plates and exposed to the test compound for 48 hours. Compounds are tested at a single concentration, which is 10^-5 M for most compounds. The reported endpoint is percent growth (GI% or GIPRCNT), where numbers from 0 - 100% represent growth inhibition, and numbers from -100% - 0 represent cell death. For example, a value of 40 represents 60% growth inhibition. A value of 0 means no net growth occurred over the course of the experiment. A value of -40 indicates 40% of cells at the beginning of the experiment died by the end of the experiment. A value of -100 means all cells are dead at the end of the experiment.
NCI-60 Human Tumor Cell Lines Screen was performed using the standard one-dose NCI protocol, which is described in more detail at https://dtp.cancer.gov/discovery_development/nci-60/default.htm.
Compounds with GIPRCNT values below 10 were considered active. Activity score was based on GIPRCNT using the following formula: […]
Score is 0 for GIPRCNT values of 100 or above, 50 for GIPRCNT values of 0, and 100 for GIPRCNT values of -100.

Compound | growth
Cc1c2oc3c(C)ccc(C(=O)N[C@@H]4C(=O)N[C@H](C(C)C)C(=O)N5CCC[C@H]5C(=O)N(C)CC(=O)N(C)[C@@H](C(C)C)C(=O)O[C@H]4C)c3nc-2c(C(=O)N[C@@H]2C(=O)N[C@H](C(C)C)C(=O)N3CCC[C@H]3C(=O)N(C)CC(=O)N(C)[C@@H](C(C)C)C(=O)O[C@H]2C)c(N)c1=O (I: [aThr][dV]P[Sar][NMeV] / II: [aThr][dV]P[Sar][NMeV]; ester I:1-I:C, II:1-II:C; linker I:N-II:N via Actinocin(9to1)) | 3.42% (active)

same assay, conditions: 10 µM

Compound | growth
S=c1[nH]nc(Cc2ccccc2)c(=S)[nH]1 | 97.2%
CN1CCN(c2ccc3nc(-c4ccc5nc(-c6ccc(O)cc6)[nH]c5c4)[nH]c3c2)CC1 | 107%
Cc1c2oc3c(C)ccc(C(=O)N[C@@H]4C(=O)N[C@H](C(C)C)C(=O)N5CCC[C@H]5C(=O)N(C)CC(=O)N(C)[C@@H](C(C)C)C(=O)O[C@H]4C)c3nc-2c(C(=O)N[C@@H]2C(=O)N[C@H](C(C)C)C(=O)N3CCC[C@H]3C(=O)N(C)CC(=O)N(C)[C@@H](C(C)C)C(=O)O[C@H]2C)c(N)c1=O (I: [aThr][dV]P[Sar][NMeV] / II: [aThr][dV]P[Sar][NMeV]; ester I:1-I:C, II:1-II:C; linker I:N-II:N via Actinocin(9to1)) | -21.3% (active)
COc1cc(C(C)(C)C)cc(OC)c1C(O)(c1c(OC)cc(C(C)(C)C)cc1OC)c1c(OC)cc(C(C)(C)C)cc1OC | -27.1% (active)
CSc1ccc2c(c1)C(N1CCN(C)CC1)Cc1ccccc1S2 (stereo unspecified) | 24.3%
CN(C)CCC(=O)c1c[nH]c2ccccc12 | 98.1%
CCCCCCCCCCCCCCCCCN | 107%
O=c1[nH]cc(F)c(=O)[nH]1 | 39.4% and 59.5%
Nc1ccc2cc(Br)c3ccccc3c2c1 | 40%
Cc1cc(NCCCN(C)C)c2ccc3c(ccc4c(NCCCN(C)C)cc(C)nc43)c2n1 | -11.3% (active)
O=C(/C(=C/c1ccccc1)CBr)c1ccccc1 | 16.9%
Cc1cnc(/C=N\NC(N)=S)c2cccc(N)c12 | -9.76% (active)
N#C/C(=C1C=C/C(=N\O)C(Cl)=C\1)c1ccccc1 | 27.3%
BrC/C=C/C[P+](c1ccccc1)(c1ccccc1)c1ccccc1 | 4.56% (active)

same assay, conditions: 25 µM

Compound | growth [%]
O=c1[nH]cc(F)c(=O)[nH]1 | 41.4
